Measurements: PubChem BioAssay AID782 (Emory University Molecular Libraries Screening Center, 2007)
About 800 (0.36%) of roughly 220,000 compounds were called active. The full list was thinned out, with actives kept by preference. Values without a mark were called inactive.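 How the source made its calls: active means inhibition above about 30% (limit read from the data); inactive means the rest.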

These molecules were tested against Eukaryotic translation initiation factor 4E (Mus musculus) + Eukaryotic translation initiation factor 4 gamma 1 (Homo sapiens) (UniProt P63073+Q04637) (assay: blockers of eIF4G binding by eIF4E – biochemical, uHTS, TR-FRET, eIF4GI fragment, primary screen (AID 782;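 further: 0% = full FRET control wells and 100% = background wells lacking eIF4GI fragment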)). Settings: TR-FRET eIF4E-eIF4GI(517-606) binding, 2 h; at 21.7 µM; active compounds read high.
Chain of Eukaryotic translation initiation factor 4E (Mus musculus) + Eukaryotic translation initiation factor 4 gamma 1 (Homo sapiens) (P63073 whole entry, looked up, the tested form may be a part): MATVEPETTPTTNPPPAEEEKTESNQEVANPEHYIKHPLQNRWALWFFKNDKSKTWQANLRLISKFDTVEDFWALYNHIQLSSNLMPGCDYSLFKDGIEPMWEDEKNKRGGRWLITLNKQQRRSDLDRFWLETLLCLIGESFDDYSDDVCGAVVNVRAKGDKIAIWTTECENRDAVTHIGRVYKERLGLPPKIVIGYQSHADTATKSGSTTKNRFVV
Chain of Eukaryotic translation initiation factor 4E (Mus musculus) + Eukaryotic translation initiation factor 4 gamma 1 (Homo sapiens) (Q04637 whole entry, looked up, the tested form may be a part): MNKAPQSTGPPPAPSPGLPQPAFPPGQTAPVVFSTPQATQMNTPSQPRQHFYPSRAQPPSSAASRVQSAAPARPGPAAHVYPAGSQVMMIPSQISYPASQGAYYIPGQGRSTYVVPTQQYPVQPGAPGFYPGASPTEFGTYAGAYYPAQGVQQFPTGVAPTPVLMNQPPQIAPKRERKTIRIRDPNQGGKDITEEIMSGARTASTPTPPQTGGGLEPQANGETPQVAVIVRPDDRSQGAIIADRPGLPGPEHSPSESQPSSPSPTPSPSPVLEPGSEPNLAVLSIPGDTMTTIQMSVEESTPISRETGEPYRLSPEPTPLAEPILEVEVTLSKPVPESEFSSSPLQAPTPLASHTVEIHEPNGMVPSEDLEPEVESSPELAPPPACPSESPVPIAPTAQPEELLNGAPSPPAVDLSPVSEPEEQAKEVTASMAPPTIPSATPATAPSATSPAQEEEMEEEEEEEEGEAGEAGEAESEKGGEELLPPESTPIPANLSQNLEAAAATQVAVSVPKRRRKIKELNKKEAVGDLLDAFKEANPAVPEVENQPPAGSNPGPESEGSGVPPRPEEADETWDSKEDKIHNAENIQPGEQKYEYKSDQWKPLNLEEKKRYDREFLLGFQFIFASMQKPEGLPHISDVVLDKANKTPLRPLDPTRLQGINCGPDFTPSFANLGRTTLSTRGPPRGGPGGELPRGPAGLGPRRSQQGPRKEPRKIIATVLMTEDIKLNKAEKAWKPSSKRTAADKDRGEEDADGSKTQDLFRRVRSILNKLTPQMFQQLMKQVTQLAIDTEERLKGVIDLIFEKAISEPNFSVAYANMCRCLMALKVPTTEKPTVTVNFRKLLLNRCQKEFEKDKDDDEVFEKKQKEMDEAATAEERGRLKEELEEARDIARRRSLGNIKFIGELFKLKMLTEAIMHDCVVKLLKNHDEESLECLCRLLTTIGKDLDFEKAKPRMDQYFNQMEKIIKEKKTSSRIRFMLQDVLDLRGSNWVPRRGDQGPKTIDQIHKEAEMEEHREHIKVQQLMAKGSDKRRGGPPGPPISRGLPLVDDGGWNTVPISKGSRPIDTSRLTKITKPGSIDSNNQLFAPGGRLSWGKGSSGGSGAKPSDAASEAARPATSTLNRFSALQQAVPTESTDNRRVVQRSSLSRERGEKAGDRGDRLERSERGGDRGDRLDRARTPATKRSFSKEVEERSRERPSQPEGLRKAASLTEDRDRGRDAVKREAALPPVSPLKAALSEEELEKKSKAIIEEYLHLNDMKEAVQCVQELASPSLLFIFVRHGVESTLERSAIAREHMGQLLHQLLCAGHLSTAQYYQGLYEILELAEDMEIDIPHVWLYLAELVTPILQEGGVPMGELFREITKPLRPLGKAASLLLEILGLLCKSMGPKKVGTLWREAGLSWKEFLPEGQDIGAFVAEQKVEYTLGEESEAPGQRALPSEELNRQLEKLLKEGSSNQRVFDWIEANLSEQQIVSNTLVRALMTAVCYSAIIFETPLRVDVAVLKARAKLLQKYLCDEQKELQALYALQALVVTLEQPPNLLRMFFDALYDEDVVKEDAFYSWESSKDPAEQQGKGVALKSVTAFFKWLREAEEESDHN
With `C=CCn1c(SCC(=O)NCc2ccccc2)nnc1-c1cc(Br)ccc1O` the inhibition was 4.21%. `Cc1ccc(C)c(SCc2nc3sc(C(=O)O)c(C)c3c(=O)[nH]2)c1` was tested, and the inhibition was -9.58%. In the case of `Nc1ccc(S(=O)(=O)Nc2nccc(/C=C/c3ccc(Br)s3)n2)cc1`, the inhibition is reported as 0.68%. `COc1ccc(-c2nn(-c3ccccc3)cc2/C=C\C(=O)N2CCOCC2)cc1[N+](=O)[O-]` gave an inhibition of 1.3%. For `COc1ccc(-n2c(C)cc(C(=O)CN3C(=O)NC4(CCc5ccccc54)C3=O)c2C)cc1` (stereo not given), the inhibition was -11%. `Cn1c(CNC(=O)c2ccccc2F)nnc1SCc1ccc(F)cc1` was tested, and the inhibition was 15.6%. `CC(NCc1nc2ccccc2n1C)C12CC3CC(CC(C3)C1)C2` (stereo not given) showed an inhibition of 3.84%. `CSc1nnnn1-c1c(C)cc(C)cc1C` gave an inhibition of -8.98%. Work on `Cc1ccc(OS(=O)(=O)c2ccc(-c3csc(C)n3)s2)c(C)c1` yielded an inhibition of -1.07%. In the case of `FC(F)(F)c1nnc2ccc(N3CCN(c4ccccc4)CC3)nn12`, the inhibition is reported as 0.95%. `Cc1noc(C)c1CSc1nc2cc(S(=O)(=O)N3CCOCC3)ccc2o1` was tested, and the inhibition was 38.2% (active). Work on `S=c1[nH]nc(-c2ccco2)n1/N=C/c1ccccc1` yielded an inhibition of -0.4%. `O=C(Nc1ccc(Br)cc1)C1CCC(=O)N1Cc1ccccc1Cl` (stereo not given) was tested, and the inhibition was 7%. Work on `Cc1cccc2cc3c(N)c(C(=O)N4CCCc5ccccc54)sc3nc12` yielded an inhibition of -0.81%. With `Cc1ccnc(NC(=O)CCCOc2ccccc2)c1` the inhibition was 3.5%. In the case of `COCc1c(N)c(C)nc(Cl)c1C#N`, the inhibition is reported as 33.5% (active). With `N#C/C(C(=O)N1CCOCC1)=C1/SC(Cc2ccc(F)cc2)C(=O)N1c1ccccc1` (stereo not given) the inhibition was 2.54%. For `O=C(c1ccc(Br)o1)N(c1ccccn1)C1CCCCC1`, the inhibition was 1.85%. For `C=CCn1c(-c2ccc3[nH]c(C)c(C)c3c2)n[nH]c1=S`, the inhibition was 31.9% (active). `C=CCn1c(SCC(=O)Nc2nc3ccccc3s2)nnc1-c1ccccc1O` was tested, and the inhibition was 6.76%. In the case of `NC(N)=Nc1nc2ccc(Br)cc2c(=O)[nH]1`, the inhibition is reported as -3.42%. Work on `O=C(CSc1nnc(-c2ccc([N+](=O)[O-])cc2)o1)Nc1ccccn1` yielded an inhibition of -0.57%. With `O=S(=O)(NCCc1ccc(F)cc1)c1cccc2cccnc12` the inhibition was 68.5% (active). `CCSc1nc(C)c(CCOc2cccc(C)c2)c(=O)[nH]1` was tested, and the inhibition was -0.93%. In the case of `CC(=O)Nc1ccc(/C=N/Nc2ccc(C(=O)c3c(C)cc4ccccn34)cc2[N+](=O)[O-])cc1`, the inhibition is reported as 63.9% (active). `COCC(C)n1c(SCc2ccc(C(=O)OC)o2)nc2ccccc2c1=O` (stereo not given) was tested, and the inhibition was 56% (active). For `Cc1ccc(OCc2n[nH]c(=S)n2-c2ccc(C)cc2)cc1`, the inhibition was 0.42%. With `CC(NC(=O)C(=O)NN=C1CCC(C(C)(C)C)CC1)c1ccccc1` (stereo not given) the inhibition was 2.57%. `COc1ccnc(Oc2ccccc2)n1` showed an inhibition of 15.9%. With `O=C(c1ccc(F)cc1)N1CCCC(c2nc(-c3cccs3)no2)C1` (stereo not given) the inhibition was 3.08%. `C=CCn1c(N)cc(=O)nc1SCC(=O)Nc1cccc2ccccc12` was tested, and the inhibition was 30.1% (active). For `O=C(NC(Cc1c[nH]c2ccccc12)C(=O)O)/C(=C/c1ccco1)NC(=O)c1ccccc1` (stereo not given), the inhibition was 1.5%. For `COc1ccc(/C=C/C(=O)Nc2ccc(C)cc2)cc1S(=O)(=O)N1CCOCC1`, the inhibition was -7.24%. `O=C(N/N=C/c1ccc([N+](=O)[O-])o1)c1cccc(S(=O)(=O)N2CCOCC2)c1` gave an inhibition of 0.27%. `O=C(/C=C\c1ccc2c(c1)OCO2)NC1(C(=O)Nc2ccc3c(c2)OCCO3)CCCCC1` gave an inhibition of 3.6%. Molecule `COC(=O)[C@@H]1C[C@@]2(O)[C@H](O)[C@H](O)[C@H](O)C[C@H]2N1Cc1ccc(C(C)(C)C)cc1` has an inhibition of -5.29%. For `COC(=O)/C=C(\Oc1ccccc1)C1(O)CCCCC1`, the inhibition was 3.79%. Molecule `CCOC(=O)C1=NN(c2ccc(Cl)cc2)/C(=C/C2=NCCc3cc(OC)c(OC)cc32)S1` has an inhibition of 2.69%. With `CC(=O)c1c(Nc2ccccc2)sc(C(=O)c2ccccc2)c1C` the inhibition was 0.53%. In the case of `CCC(C)(C)NC(=O)CN(C(=O)C(=O)Nc1ccc2c(c1)OCCO2)C(C)(C)CC`, the inhibition is reported as 1.1%. For `Oc1c(Cl)cc(Cl)c(Cl)c1Cc1c(O)c(Cl)cc(Cl)c1Cl`, the inhibition was 46.2% (active). `CCn1c(SCC(=O)N/N=C/c2ccccc2OCC(=O)O)nnc1-c1ccc(C(C)(C)C)cc1` gave an inhibition of -4.63%. In the case of `Cc1ccc(N(C(=O)c2ccc(CN3CCOCC3)o2)C(C(=O)NCCC(C)C)c2cccs2)c(C)c1` (stereo not given), the inhibition is reported as 3.08%. Molecule `CC(C)(C)c1cc(C(=O)NN)n(Cc2ccc(Cl)cc2Cl)n1` has an inhibition of 3.29%. `Cc1c(Cl)cccc1NC(=O)CC1SC(=NCC2CCCO2)NC1=O` (stereo not given) gave an inhibition of 1.68%. For `Cc1ccc(N2C(=O)c3ccccc3C2(O)c2ncc[nH]2)cc1` (stereo not given), the inhibition was 55.4% (active). `CCC(C)(C)NC(=O)/C=C/c1cc(OC)c(OC)c(S(=O)(=O)N2CCc3ccccc32)c1` showed an inhibition of -2.6%. Work on `COC(=O)c1cc(NC(=O)c2cc(C(C)(C)C)nn2Cc2cccc(C)c2)ccc1N1CCOCC1` yielded an inhibition of -1.37%. `COC(=O)c1cc2occc2n1Cc1nc(-c2ccccc2C)oc1C` was tested, and the inhibition was 4.23%. `O=C(NNC1=NCCC1)c1cccc(S(=O)(=O)N2CCCCC2)c1` gave an inhibition of 6.05%. Work on `O=C1c2cccc(OCC(=O)N3N=C(c4cccs4)CC3c3ccc(F)cc3)c2CCN1Cc1ccccc1` (stereo not given) yielded an inhibition of 11.7%. `COc1ccc(NC(=O)c2oc3ccc(S(=O)(=O)N4CCOCC4)cc3c2C)cc1` showed an inhibition of -0.4%. In the case of `COC(=O)c1c(C)[nH]c(C)c1-c1ccc([N+](=O)[O-])cc1`, the inhibition is reported as 5.04%. Work on `COc1ccc(NC(=O)Nc2ccc3nc(C)c(C)nc3c2)cc1` yielded an inhibition of 3.88%. With `CCOC(=O)c1cnc2[nH]c3ccccc3n2c1=O` the inhibition was 13.5%. In the case of `CC(C)=C(NC(=O)c1ccccc1)C(=O)N/N=C(\C)c1ccccc1O`, the inhibition is reported as 2.96%. `CCc1nnc(NC(=O)Cc2cccs2)s1` showed an inhibition of 28.2%. With `Cc1cc(C(=O)N/N=C/c2ccccc2[N+](=O)[O-])c(C)o1` the inhibition was 2.6%. `Cc1ccc(C(=O)NC(=S)Nc2ccccc2C)cc1` gave an inhibition of -1.48%. Molecule `Cc1nc(Cl)c(C#N)c2c1CCCC2` has an inhibition of 5.36%. `CCCc1c(C(=O)Nc2ccc(F)cc2)cnn1-c1ccccc1` was tested, and the inhibition was 2.37%. `O=C(Nc1ccccc1C(F)(F)F)N1CCCC1c1cccnc1` (stereo not given) was tested, and the inhibition was 0.48%. `FC(F)(F)Oc1ccc(-c2cn3cccnc3n2)cc1` gave an inhibition of -1.02%. Work on `COc1ccc(CCNS(=O)(=O)c2cccc3cccnc23)cc1OC` yielded an inhibition of 4.09%. `CC(=O)Nc1cccc(/C(C)=N/NC(=O)c2c(-c3ccccc3Cl)noc2C)c1` showed an inhibition of 1.91%. `C/C(Cn1nnc2ccccc21)=N\OC(=O)c1cc(F)c(F)cc1Cl` was tested, and the inhibition was -2.84%. `COc1ccc(CNC(=O)C2CC(c3ccc(C(F)(F)F)cc3)=NO2)cc1` (stereo not given) showed an inhibition of 0.84%. `Cc1ccc(NC(=S)NC(NC(=O)Cc2cccc3ccccc23)C(Cl)(Cl)Cl)cc1` (stereo not given) showed an inhibition of -28%. In the case of `O=C(CN1CCN(c2ccc(O)cc2)CC1)Nc1cc(S(=O)(=O)N2CCOCC2)ccc1Cl`, the inhibition is reported as 18.9%. For `Cc1cc2cc(CNC(=O)c3ccc(S(=O)(=O)N4CCOCC4)cc3)ccc2[nH]1`, the inhibition was -23.9%. `CC1=CC2=NC(=O)/C(=C/c3coc4ccccc4c3=O)C(=N)N2O1` showed an inhibition of -3.42%. `O=C(Nc1ccc(-c2csc(Nc3cccc(C(F)(F)F)c3)n2)cc1)c1cccc(C(F)(F)F)c1` showed an inhibition of -4.77%. `O=S(=O)(Cc1noc(-c2ccc(OC(F)(F)F)cc2)n1)c1ccc(F)cc1` gave an inhibition of -0.8%. With `COC(=O)Nc1ncc(CN2CCCCC2)s1` the inhibition was 1.52%. `COc1ccc([C@H]2[C@H](C(C)=O)N3N=Cc4ccccc4C3C23C(=O)OC(C)(C)OC3=O)cc1` (stereo not given in full) was tested, and the inhibition was 34.6% (active). With `COC(=O)c1ccc(CSc2nc3ccccc3c(=O)n2-c2cccc(OC)c2)o1` the inhibition was 2.4%. `COC(=O)[C@@H]1C[C@@]2(O)[C@@H](O)[C@@H](O)[C@@H](O)C[C@H]2N1Cc1ccc(C)s1` was tested, and the inhibition was 96% (active). For `O=C(CSC(=S)N1CCOCC1)c1ccccc1`, the inhibition was 9.18%. In the case of `Cc1ccc(Nc2nc(N)nc(CSc3nnc(C)s3)n2)cc1`, the inhibition is reported as 3.78%. `O=C1c2ccccc2C(O)N1Cc1ccccc1Cl` (stereo not given) was tested, and the inhibition was 43.6% (active). For `CC1CC1C(=O)OCC(=O)c1c(N)n(C)c(=O)n(C)c1=O` (stereo not given), the inhibition was 1.81%. With `COCCNC(=O)Nc1ccc2nc(-c3ccco3)c(-c3ccco3)nc2c1` the inhibition was 53.1% (active). Molecule `CCn1c(=O)c([N+](=O)[O-])c(NCc2ccc3c(c2)OCO3)c2ccccc21` has an inhibition of -2.34%. `COc1ccc(OCC(O)CNCCNc2nccc(C(F)(F)F)n2)cc1` (stereo not given) was tested, and the inhibition was -1.2%. With `Cc1cc(C(=O)NNC(=S)NC(C)c2ccccc2)cs1` (stereo not given) the inhibition was -0.45%. For `O=c1[nH]nc(CSCc2ccccc2Cl)[nH]1`, the inhibition was 37.7% (active). In the case of `CCCn1c(SCC(=O)Nc2cccc(C(=O)OCC)c2)nnc1-c1ccoc1C`, the inhibition is reported as -5.54%. `Cc1cc(C)c2c(c1)cc(C)c1nnc(SCC(=O)Nc3cc(C)on3)n12` showed an inhibition of 0.38%. Molecule `CC(Nc1nc(N2CCN(CCO)CC2)nc2ccccc12)c1ccccc1` (stereo not given) has an inhibition of 1.5%. Molecule `O=C(Cc1ccccc1)NCC1OCCc2ccccc21` (stereo not given) has an inhibition of -5.93%. In the case of `C/C(=N\NC(=S)Nc1ccc(C)cc1)c1cc2ccccc2o1`, the inhibition is reported as -0.73%. `NC(N)=NCCCc1cn(CC(=O)N2CCNCC2)nn1` showed an inhibition of 0.73%. For `CCOC(=O)c1c(NC(=O)CSc2nnc(CNc3ccc(C)cc3C)o2)sc(C)c1C`, the inhibition was -0.54%. `Cc1c(Cl)cccc1NC(=S)NCc1ccc2c(c1)OCO2` was tested, and the inhibition was 3.45%. `O=C(Cc1cccs1)Nc1nnc(C2CC2)s1` gave an inhibition of -4.66%.
